Data on 43 compounds can be found in PubChem BioAssay AID1259349 (Broad Institute, 2017).

The campaign covered roughly 17,000 compounds. About 1,100 (6.5%) were called active. The sample holds actives, similar compounds and a random draw of the others, so the mix is not that of the screen.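 Rule for the calls: active = z-score of -3 or lower, meaning strong loss of probe binding signal; inactive = the rest.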

In this assay the target is Insulin-degrading enzyme (Homo sapiens) (UniProt P14735). Kind of assay: displacers of FL-6b probe from IDE – biochemical, fluorescence anisotropy, probe displacement, primary screen (AID 1259349).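 Note: His-tagged human IDE residues 42-1019 made in E. coli with 30 nM FL-6b probe.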 The settings on record: purified IDE, FL-6b probe fluorescence polarization; at 20 µM; active compounds read low. On the technique in general: In fluorescence polarisation assays a small probe gives low polarisation when free and higher when bound to something large.
Insulin-degrading enzyme (Homo sapiens), sequence (P14735 42-1019 limits assumed): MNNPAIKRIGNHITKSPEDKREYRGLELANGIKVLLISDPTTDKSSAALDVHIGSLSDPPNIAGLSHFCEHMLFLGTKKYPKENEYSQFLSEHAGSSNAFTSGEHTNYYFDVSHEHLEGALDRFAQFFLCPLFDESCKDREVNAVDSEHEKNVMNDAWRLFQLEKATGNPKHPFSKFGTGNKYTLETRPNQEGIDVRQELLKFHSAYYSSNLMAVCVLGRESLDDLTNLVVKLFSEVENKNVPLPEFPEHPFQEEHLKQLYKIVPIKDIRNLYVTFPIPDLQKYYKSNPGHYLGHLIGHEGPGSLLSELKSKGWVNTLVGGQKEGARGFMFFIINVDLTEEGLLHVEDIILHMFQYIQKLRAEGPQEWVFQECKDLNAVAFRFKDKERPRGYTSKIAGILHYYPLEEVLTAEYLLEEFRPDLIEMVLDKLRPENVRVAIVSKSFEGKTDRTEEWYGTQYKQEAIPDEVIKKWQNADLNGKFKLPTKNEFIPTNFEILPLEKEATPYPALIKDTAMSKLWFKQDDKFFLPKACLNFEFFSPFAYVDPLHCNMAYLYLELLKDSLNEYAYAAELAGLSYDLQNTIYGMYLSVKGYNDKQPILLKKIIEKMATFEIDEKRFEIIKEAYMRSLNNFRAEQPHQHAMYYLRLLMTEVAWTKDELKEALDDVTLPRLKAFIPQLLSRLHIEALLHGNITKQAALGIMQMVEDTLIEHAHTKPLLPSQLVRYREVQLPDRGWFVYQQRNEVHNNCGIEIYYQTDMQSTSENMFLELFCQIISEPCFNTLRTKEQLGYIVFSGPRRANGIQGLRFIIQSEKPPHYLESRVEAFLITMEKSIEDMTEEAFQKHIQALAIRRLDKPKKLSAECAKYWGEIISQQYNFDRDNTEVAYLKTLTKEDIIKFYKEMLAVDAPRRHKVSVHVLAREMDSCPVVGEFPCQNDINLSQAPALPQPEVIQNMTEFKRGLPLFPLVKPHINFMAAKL
As to `C[C@H](NC(=O)C[C@@H]1C[C@@H]2c3cc(NS(=O)(=O)c4ccc(F)cc4)ccc3O[C@@H]2[C@@H](CO)O1)c1ccccc1`, the z-score was -0.633 (inactive).
In the case of `CO[C@H]1CN(C)C(=O)c2cc(NC(=O)NC(C)C)ccc2OC[C@H](C)N(C(=O)CN(C)C)C[C@H]1C`, the z-score was -0.369 (inactive).
In the case of `COc1ccc2c3c(n(C)c2c1)[C@@H](CO)N(Cc1ccccc1F)CC31CCN(C(=O)C2CCOCC2)CC1` it was -2.72 (inactive); in that of `CCCC#Cc1ccc([C@@H]2[C@@H](CO)N3C(=O)CN(C(=O)c4ccncc4)C[C@@H]23)cc1`, 1.2 (inactive); in that of `COc1cccc(C(=O)Nc2ccc3c(c2)C(=O)N(C)[C@H]2CC[C@H](CC(=O)N[C@@H](C)c4ccccc4)O[C@H]2CO3)c1`, -1.12 (inactive).
In the case of `CC(=O)N1CC2(C1)[C@H](c1ccccc1)[C@@H](CO)N2C(=O)Cc1ccccc1`, the z-score is -0.887 (inactive).
Turning to `O=C(c1cccc(F)c1)N1CCCCN2[C@@H](CO)[C@H](c3ccc(-c4cncnc4)cc3)[C@@H]2C1`, the z-score is 1.94 (inactive).
On to `COc1ccc(-c2ccc(C3[C@@H]4CN(S(=O)(=O)c5cn(C)cn5)C[C@H]3N4)cc2)cc1` (some centres not stated), for which the z-score was 2.29 (inactive).
With `CC(C)(O)C#Cc1ccc([C@H]2[C@H]3CN(C(=O)c4ccncc4)CCCCN3[C@H]2CO)cc1`, the z-score was 0.748 (inactive).
For `CC(C)NC(=O)N1[C@H](C#N)[C@@H](c2ccc(-c3ccc(F)cc3)cc2)[C@H]1CO`, the z-score was 2.54 (inactive).
Consider `COc1ccccc1-c1ccc([C@@H]2[C@@H](CO)N3CCCCN(C(=O)c4ccncc4)C[C@@H]23)cc1`, for which the z-score was -4.74 (active).
`COc1cccc(-c2ccc([C@@H]3[C@@H](CO)N4C(=O)CN(C(=O)C5CCCCC5)C[C@H]34)cc2)c1`: the z-score is -3.69 (active).
As for `O=C(C1CCCCC1)N1CC(=O)N2[C@H](CO)[C@H](c3ccc(-c4ccccc4F)cc3)[C@H]2C1`, the z-score is -2.1 (inactive).
For the compound `Cc1ccccc1-c1ccc([C@H]2[C@H](CO)N3C(=O)CN(C(=O)c4cccnc4)C[C@@H]23)cc1`, the z-score is -12.4 (active).
In the case of `COCC(=O)N1[C@H](CO)[C@H](c2ccccc2-c2ccc(C)cc2)[C@@H]1C#N` it was 0.234 (inactive).
In the case of `Cn1cnc(S(=O)(=O)N2CCCCN3[C@H](CO)[C@@H](c4ccc(-c5ccc(F)cc5)cc4)[C@@H]3C2)c1` it was 3.91 (inactive); in that of `CN(C)CC(=O)N1CC2(C1)[C@H](c1ccccc1)[C@H](CO)N2C(=O)C1CC1`, -1.06 (inactive); in that of `CCC(=O)N1CCCCN2[C@H](C1)[C@@H](c1ccc(-c3ccc(F)cc3)cc1)[C@@H]2CO`, 1.91 (inactive).
Consider `N#Cc1cccc(-c2ccc3c(c2)[C@H]2[C@H](CCN2Cc2ccc4c(c2)OCO4)[C@@H](CO)N3)c1`, for which the z-score is 1.22 (inactive).
In the case of `CO[C@@H]1CC[C@@H]2CCOc3ccc(C#N)cc3C(=O)N(C)[C@H](C)C(=O)N(C)C[C@@H]1O2`, the z-score is 2.26 (inactive).
With `N#C[C@@H]1N[C@@H](CO)[C@@H]1c1ccc(C#Cc2ccccc2F)cc1`, the z-score is -3.8 (active).
Consider `COCC(=O)N1CC(=O)N2[C@@H](CO)[C@@H](c3ccc(C#CC(C)C)cc3)[C@@H]2C1`, for which the z-score was 1.03 (inactive).
As for `N#C[C@@H]1[C@@H](c2ccc(/C=C/c3ccccc3)cc2)[C@@H](CO)N1C(=O)C1CC1`, the figure is -0.906 (inactive).
For `CN(C)C(=O)c1ccc(-c2ccc([C@@H]3[C@H](C#N)N(C(=O)C4CC4)[C@H]3CO)cc2)cc1`, the z-score is -0.273 (inactive).
On to `CN(C)CC(=O)N1[C@H](C#N)[C@H](c2ccccc2-c2cccc(C(=O)N(C)C)c2)[C@@H]1CO`, for which the z-score was 4.1 (inactive).
Take `O=C(C1CCCC1)N1CC(=O)N2[C@H](CO)[C@H](c3ccc(Br)cc3)[C@H]2C1`: the z-score is 3.78 (inactive).
Take `O=C(Cc1ccccn1)N1CC(=O)N2[C@H](C1)[C@@H](c1ccc(-c3ccccc3)cc1)[C@@H]2CO`: the z-score is -6.31 (active).
In the case of `COc1ccccc1C#Cc1ccc([C@H]2[C@H](CO)N3CCCCN(C(=O)C4CCC4)C[C@@H]23)cc1` it was -12.3 (active); in that of `COc1ccc(C#Cc2ccc([C@@H]3[C@@H](CO)N4C(=O)CN(C(=O)c5ccc(F)cc5)C[C@@H]34)cc2)cc1`, 0.452 (inactive); in that of `COCCNC(=O)C[C@H]1CC[C@@H]2[C@H](COc3ccc(NC(=O)Nc4cccc(F)c4)cc3C(=O)N2C)O1`, -0.769 (inactive).
Regarding `N#Cc1ccc(-c2ccc([C@H]3[C@H](CO)N4C(=O)CN(C(=O)Cc5ccccc5)C[C@@H]34)cc2)cc1`, the z-score is 1.44 (inactive).
`O=S(=O)(c1ccccc1F)N1[C@@H]2CNC[C@H]1C2c1ccc(-c2cncnc2)cc1` (some centres not stated): the z-score was 2.04 (inactive).
In the case of `N#C[C@@H]1[C@H](c2ccccc2-c2ccccc2F)[C@@H](CO)N1C(=O)C1CCOCC1` it was 3.52 (inactive); in that of `O=C(C1CC1)N1CCCCN2[C@H](C1)[C@@H](c1ccc(-c3cccc(F)c3)cc1)[C@@H]2CO`, -3.66 (active).
For the compound `CC(C)C#Cc1ccc([C@H]2[C@@H](C#N)N(C(=O)CN(C)C)[C@H]2CO)cc1`, the z-score was 0.732 (inactive).
Turning to `COc1ccc(CN2CCCCN3[C@H](C2)[C@H](c2ccc(-c4ccc(OC)cc4)cc2)[C@@H]3CO)cc1`, the z-score is 3.61 (inactive).
With `COc1cccc(-c2ccc([C@@H]3[C@H]4CN(C(=O)c5cccnc5)CC(=O)N4[C@H]3CO)cc2)c1`, the z-score is -6.37 (active).
For `O=C(CN1CCOCC1)N1CCCCN2[C@@H](CO)[C@H](c3ccc(-c4ccccc4)cc3)[C@@H]2C1`, the z-score was -0.926 (inactive).
With `COc1cccc(C#Cc2ccc([C@H]3[C@@H](CO)N(C(=O)c4ccccn4)[C@H]3C#N)cc2)c1`, the z-score was 0.995 (inactive).
`O=C(CN1CCOCC1)N1CC(=O)N2[C@H](C1)[C@H](c1ccc(/C=C/c3ccccc3)cc1)[C@@H]2CO`: the z-score is -5.55 (active).
In the case of `CO[C@@H]1CN(C)C(=O)c2cc(NS(=O)(=O)c3cccc(Cl)c3)ccc2OC[C@@H](C)NC[C@@H]1C` it was -0.0121 (inactive); in that of `CCCC#Cc1ccc([C@H]2[C@H](CO)N3CCCCN(C(=O)c4ccc5c(c4)OCO5)C[C@@H]23)cc1`, 1.25 (inactive).
`CCCC#Cc1ccc([C@H]2[C@@H](CO)N(C(=O)C3CC3)[C@H]2C#N)cc1`: the z-score was 0.0113 (inactive).
